The nature of assay [1]: compounds binding Alexa647 anti-His antibody – biochemical, small-molecule microarray, 635 nm fluorescence, artefact control for SMM control protein annotation, primary screen (AID 1128).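 Also: score merges feature fluorescence with signal-to-noise for each printed compound spot.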 The following applies: higher = more signal.
The subject of assay [2] is Human papillomavirus type 1a E7 protein (residues 1-88). Nature of the assay: HPV1a E7 small-molecule binders, primary screen, biochemical, small-molecule microarray, residues 1-88, 635 nm (AID 1129). The following applies: small-molecule microarray binding, fluorescence 635 nm; higher = more signal.
The target of assay [3] is Focal adhesion kinase 1 (Homo sapiens) (UniProt Q05397). Description: PTK2 protein binding on printed compound slides – biochemical, small-molecule microarray, 635/667 nm fluorescence, BSA, DTT, primary screen (AID 1130).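 Also: composite of spot emission at 667 nm and signal to noise over triplicate slides.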 The note with it: 635 nm fluorescence, higher = more signal.
Chain of Focal adhesion kinase 1 (Homo sapiens) (Q05397 whole entry, looked up): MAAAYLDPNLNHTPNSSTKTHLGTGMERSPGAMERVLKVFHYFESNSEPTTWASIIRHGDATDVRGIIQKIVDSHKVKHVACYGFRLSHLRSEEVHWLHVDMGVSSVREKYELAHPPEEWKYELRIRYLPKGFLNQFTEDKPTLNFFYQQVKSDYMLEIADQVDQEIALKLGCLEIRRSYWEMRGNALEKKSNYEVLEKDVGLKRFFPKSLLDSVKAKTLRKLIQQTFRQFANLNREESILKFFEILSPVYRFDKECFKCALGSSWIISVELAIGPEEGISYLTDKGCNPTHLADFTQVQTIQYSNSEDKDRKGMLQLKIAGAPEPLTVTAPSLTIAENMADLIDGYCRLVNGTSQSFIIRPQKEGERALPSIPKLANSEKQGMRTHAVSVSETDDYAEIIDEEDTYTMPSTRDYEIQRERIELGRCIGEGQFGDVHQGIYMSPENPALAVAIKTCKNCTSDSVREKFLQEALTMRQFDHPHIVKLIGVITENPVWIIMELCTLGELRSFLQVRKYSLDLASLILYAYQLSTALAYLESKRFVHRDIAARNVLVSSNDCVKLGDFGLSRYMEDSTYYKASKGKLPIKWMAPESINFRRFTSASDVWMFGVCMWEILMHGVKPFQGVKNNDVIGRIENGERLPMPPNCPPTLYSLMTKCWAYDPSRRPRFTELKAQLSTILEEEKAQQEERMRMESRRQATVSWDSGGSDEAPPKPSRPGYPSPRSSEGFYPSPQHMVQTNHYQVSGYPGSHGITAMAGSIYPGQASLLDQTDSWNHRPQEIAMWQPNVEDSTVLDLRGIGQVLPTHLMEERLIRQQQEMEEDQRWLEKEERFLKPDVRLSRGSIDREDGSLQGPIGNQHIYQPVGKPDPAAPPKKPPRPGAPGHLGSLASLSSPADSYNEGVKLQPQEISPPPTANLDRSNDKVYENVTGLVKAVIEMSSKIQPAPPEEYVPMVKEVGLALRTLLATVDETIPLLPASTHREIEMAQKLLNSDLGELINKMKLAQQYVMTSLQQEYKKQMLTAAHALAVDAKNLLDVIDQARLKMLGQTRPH
Assay [4] has as its system Fibrinogen (Alexa647-labelled). Description: Alexa647-fibrinogen binding to printed small molecules – biochemical, small-molecule microarray, 635/667 nm fluorescence, artefact control for SMM control-protein annotation, profiling panel (AID 1131).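 Also: z-score merges 667 nm fluorescence with per-spot signal-to-noise over triplicate slides.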 The following applies: fibrinogen-A647 binding fluorescence, higher = more signal.
Assay [5] deals with Follistatin (Homo sapiens) (UniProt P19883). Nature of the assay: FST protein binding to printed compounds – biochemical, small-molecule microarray, 635/667 nm fluorescence, primary screen (AID 1132). The following applies: 635 nm fluorescence, higher = more signal.
Chain of Follistatin (Homo sapiens) (P19883 whole entry, looked up): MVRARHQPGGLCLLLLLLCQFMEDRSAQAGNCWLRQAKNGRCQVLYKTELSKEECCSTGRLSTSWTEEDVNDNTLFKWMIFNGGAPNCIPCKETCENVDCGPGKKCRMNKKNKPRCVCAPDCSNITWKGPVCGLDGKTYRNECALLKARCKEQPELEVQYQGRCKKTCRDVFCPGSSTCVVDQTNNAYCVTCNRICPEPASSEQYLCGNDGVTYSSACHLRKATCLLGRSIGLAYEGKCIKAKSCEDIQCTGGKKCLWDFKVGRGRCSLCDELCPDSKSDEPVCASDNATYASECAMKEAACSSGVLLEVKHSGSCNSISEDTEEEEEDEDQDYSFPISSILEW
The target of assay [6] is Fibroblast growth factor 2 (Homo sapiens) (UniProt P09038). Nature of the assay: basic fibroblast growth factor binding to printed compounds – biochemical, small-molecule microarray, 635/667 nm fluorescence, primary screen (AID 1133). The note with it: FGF2, fluorescence 635/667, higher = more signal.
Chain of Fibroblast growth factor 2 (Homo sapiens) (P09038 whole entry, looked up): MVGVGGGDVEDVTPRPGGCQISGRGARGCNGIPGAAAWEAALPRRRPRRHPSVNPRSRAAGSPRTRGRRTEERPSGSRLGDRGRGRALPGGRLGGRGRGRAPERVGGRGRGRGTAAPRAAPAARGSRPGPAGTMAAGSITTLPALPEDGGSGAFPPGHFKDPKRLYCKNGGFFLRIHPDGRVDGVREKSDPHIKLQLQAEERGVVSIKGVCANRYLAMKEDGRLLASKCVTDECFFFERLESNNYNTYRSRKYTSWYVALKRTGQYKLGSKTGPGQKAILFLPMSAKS
The nature of assay [7]: JC-1 mitochondrial potential readout, lung cancer cells – cell-based, A549, JC-1 fluorescence, basal, 24 h, 100 nL, profiling panel (AID 1138).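 Also: A549 lung adenocarcinoma cells under basal conditions with no added stimulus; test concentration not given here.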 The following applies: higher = more signal.
The test system of assay [8] is Lefty1. Nature of the assay: Lefty1 protein binding to printed compounds – biochemical, small-molecule microarray, 635/667 nm fluorescence, primary screen (AID 1139). The note with it: fluorescence 635/667, higher = more signal.
In assay [9] the test system is wheat germ agglutinin (Triticum aestivum), Alexa647-labelled. Description: Alexa647-WGA lectin binding to printed small molecules – biochemical, small-molecule microarray, 635/667 nm fluorescence, artefact control for SMM control-protein annotation, profiling panel (AID 1140).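 Also: score merges 667 nm feature emission with signal to noise over triplicate slides.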 The note with it: WGA-A647 binding, 635 nm fluorescence, higher = more signal.
Assay [10] deals with Luciferin 4-monooxygenase (Photinus pyralis) (UniProt P08659). Description: inhibition of purified Photinus pyralis luciferase – biochemical, luminescence, purified enzyme, 2006 set, primary screen (AID 1141).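 Also: cell-free assay with purified firefly luciferase at 100 ng per well in PBS; test concentration not given here.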 The following applies: purified firefly luciferase, SteadyGlo luminescence, 30 min; higher = more signal, called active from +8 up or from −8 down.
Chain of Luciferin 4-monooxygenase (Photinus pyralis) (P08659 whole entry, looked up): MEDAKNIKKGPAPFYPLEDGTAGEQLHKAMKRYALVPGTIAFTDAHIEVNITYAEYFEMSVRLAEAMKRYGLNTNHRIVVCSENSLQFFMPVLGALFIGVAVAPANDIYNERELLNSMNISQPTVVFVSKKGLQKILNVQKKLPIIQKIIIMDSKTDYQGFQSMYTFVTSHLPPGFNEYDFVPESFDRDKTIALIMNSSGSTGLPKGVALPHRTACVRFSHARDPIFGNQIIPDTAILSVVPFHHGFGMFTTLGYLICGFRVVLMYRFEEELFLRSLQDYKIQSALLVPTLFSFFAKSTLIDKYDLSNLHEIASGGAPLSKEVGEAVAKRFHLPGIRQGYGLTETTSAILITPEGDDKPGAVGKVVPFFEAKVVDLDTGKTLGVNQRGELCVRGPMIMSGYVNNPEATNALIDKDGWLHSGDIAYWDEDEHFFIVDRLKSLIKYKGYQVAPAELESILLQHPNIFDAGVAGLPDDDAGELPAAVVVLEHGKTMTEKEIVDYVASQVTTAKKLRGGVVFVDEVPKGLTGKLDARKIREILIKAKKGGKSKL
Assay [11] concerns Wnt5a (protein binding on small-molecule microarray). Nature of the assay: small molecules binding Wnt5a protein – biophysical, small-molecule microarray, 635/667 nm fluorescence, primary screen (AID 1142).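 Also: fluorescence read at 667 nm with signal to noise per printed feature.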 The note with it: 635 nm fluorescence, higher = more signal.
Assay [12] can be described thus: ATP-based viability of Huh7 replicon cells – cell-based, CellTiter-Glo luminescence, basal, 48 h, cytotoxicity control for HCV replication inhibitor project, primary screen (AID 1143).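 Also: Huh7 hepatoma cells carrying a hepatitis C replication reporter with no stimulus; test concentration not given here.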 The following applies: higher = more signal, called active from +8 up or from −8 down.
Assay [13] in a line: Pseudomonas biofilm growth suppression – PAO1 strain, BacTiter-Glo luminescence, LB-PBS, primary screen (AID 1144). The note with it: P. aeruginosa PAO1 biofilm, 12 h, higher = more signal.
Assay [14] in a line: basal CRE-LacZ reporter activity in PC12 – cell-based, unstimulated, primary screen (AID 1145). The following applies: no forskolin, luminescence, 4.5 h, higher = more signal, called active from +8 up or from −8 down.
Assay [15] is described as follows: forskolin-driven CRE-LacZ activity in PC12 – cell-based, CRE-LacZ reporter, forskolin-stimulated, primary screen (AID 1146).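 Also: PC12 cells with 6xCRE LacZ reporter stimulated by forskolin 10 µM; beta-galactosidase reporter signal reflecting CREB driven transcription.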 The note with it: luminescence, 4.5 h, higher = more signal, called active from +8 up or from −8 down.
In assay [16] the target is Streptavidin (Streptomyces avidinii) (UniProt P22629). Description: compounds binding control protein streptavidin – biophysical, small-molecule microarray, 635/667 nm fluorescence, artefact control for SMM compound annotation, primary screen (AID 1147).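 Also: signal reflects streptavidin binding to arrayed compounds as a control protein.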 The following applies: higher = more signal.
Chain of Streptavidin (Streptomyces avidinii) (P22629 whole entry, looked up): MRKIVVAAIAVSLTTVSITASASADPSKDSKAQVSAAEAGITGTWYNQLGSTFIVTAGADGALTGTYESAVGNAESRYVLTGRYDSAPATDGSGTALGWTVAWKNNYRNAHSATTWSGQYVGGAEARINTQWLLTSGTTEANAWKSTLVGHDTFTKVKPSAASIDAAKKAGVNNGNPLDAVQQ
A short description of assay [17]: probe aInhba binding on compound microarray – biochemical, small-molecule microarray, 635/667 nm fluorescence, primary screen (AID 1148).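 Also: score merges 667nm spot fluorescence with signal-to-noise for antibody binding to printed compounds.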 The note with it: higher = more signal.
Assay [18] deals with Torsin-1A (Homo sapiens) (UniProt O14656). Description: TOR1A wild-type binding on microarray – cell lysate, small-molecule microarray, lysate, 635/667 nm, primary screen (AID 1149). The note with it: COS7 hTOR1A-WT lysate, 635 nm fluorescence, higher = more signal.
Chain of Torsin-1A (Homo sapiens) (O14656 whole entry, looked up): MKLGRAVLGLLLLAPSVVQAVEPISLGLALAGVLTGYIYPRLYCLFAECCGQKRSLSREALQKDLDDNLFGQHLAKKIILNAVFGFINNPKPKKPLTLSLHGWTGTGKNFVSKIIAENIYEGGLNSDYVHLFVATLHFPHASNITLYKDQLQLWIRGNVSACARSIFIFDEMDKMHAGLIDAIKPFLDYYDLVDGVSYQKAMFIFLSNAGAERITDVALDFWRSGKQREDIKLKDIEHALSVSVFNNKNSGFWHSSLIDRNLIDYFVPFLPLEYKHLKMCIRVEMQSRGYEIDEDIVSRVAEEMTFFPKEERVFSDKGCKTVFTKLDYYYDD
Assay [19] has the same target. Description: torsin A mutant lysate binding on microarrays – cell lysate, small-molecule microarray, COS7 lysate, 635/667 nm fluorescence, primary screen (AID 1150).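 Also: score pools 667 nm emission and signal to noise measuring lysate protein binding.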 The note with it: COS7 hTOR1A mutant lysate, 635 nm fluorescence, higher = more signal.
Assay [20] deals with Sonic hedgehog protein (Shh). Nature of the assay: Sonic hedgehog microarray binding compounds – biochemical, small-molecule microarray, 635/667 nm fluorescence, primary screen (AID 1151).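 Also: Shh protein binding to compounds spotted on small-molecule microarray slides; score combines spot fluorescence intensity with signal-to-noise across triplicate slides.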 The following applies: 635 nm fluorescence, higher = more signal.

The source made the active and inactive calls. Unless noted, no rule for the calls is given here.

On to `CN(C)C(=O)[C@@]1(CCS(=O)(=O)c2ccccc2)COC(c2ccc(OCCCO)cc2)=N1`, for which the composite z-score is 1.45 in [1]; 1.24 in [2]; 0.119 in assay [3]; 0.993 in assay [4]; 0.66 in [5]; -0.0861 in [6]. The composite z-score in [8] is -0.589; in [9], 0.93; in assay [11], 0.623; in assay [16], 0.0248; in assay [17], 0.0589; in assay [18], 1.24. In addition, the composite z-score in assay [19] is 2.51; in [20], -0.977. Also, the z-score is -0.572 in assay [7]; -0.446 (inactive) in assay [10]; -3.66 (inactive) in [12]; -0.26 (inactive) in assay [13]; -0.562 (inactive) in [14]; -0.793 (inactive) in assay [15].

For the compound `NC(=O)NCC#Cc1ccc2c(c1)[C@]1(C(=O)N2)[C@H](C(=O)Nc2nc3ccccc3s2)[C@H]2C(=O)O[C@H](c3ccccc3)[C@H](c3ccccc3)N2[C@@H]1c1ccccc1OCCO`, the composite z-score in assay [1] amounted to 0.678; in assay [2], 0.759; in assay [3], 0.997; in assay [4], 0.764; in assay [5], 1.22; in assay [6], 0.624. Further, the composite z-score was 1.34 in assay [8]; 1.1 in [9]; 0.436 in [11]; 2.4 in assay [16]; 0.105 in assay [17]; -0.3 in assay [18]. The results for the composite z-score in assay [19] and in [20] were 0.0607 and 2.04, respectively. For the same compound, the z-score in assay [7] is -2.46; in assay [10], -0.921 (inactive); in assay [12], -4.58 (inactive); in assay [13] it was -1.22 (inactive); in assay [14] it was 0.0776 (inactive); in assay [15], -0.327 (inactive).

As for `CCS[C@H]1[C@@H](C(=O)O)[C@H](c2ccc(C)cc2)N(S(=O)(=O)c2ccc(C)cc2)[C@@H]1CC`, the composite z-score was 1.12 in [1]; 1.24 in [2]; 0.353 in assay [3]; 0.715 in assay [4]; 0.714 in assay [5]; -0.0028 in [6]. The composite z-score in assay [8] is -0.0097; in [9], 0.652; in assay [11], 0.261; in [16] it was 0.68; in [17], 0.206; in assay [18], -0.0832. Also, the composite z-score in [19] is 0.477; in assay [20], -0.7. The z-score in assay [7] was -0.223; in [10], 1.16 (inactive); in [12], -0.0715 (inactive); in assay [13] it was -0.54 (inactive); in assay [14] it was -0.928 (inactive); in [15], -0.334 (inactive).

In the case of `Cc1ccc([C@@H]2C[C@@H](Sc3ccccc3)[C@H](C(=O)O)CN2S(=O)(=O)c2ccc(C)cc2)cc1`, the composite z-score in assay [1] is 1.98; in assay [2] it was 1.26; in assay [3], 0.373; in assay [4], 0.956; in assay [5], 0.868; in assay [6] it was 0.507. Besides, the composite z-score in assay [8] came out at 0.589; in [9], 1.14; in [11], 0.387; in [16] it was 1.39; in assay [17], 0.122; in assay [18], 0.877. The composite z-score in [19] is 0.244; in assay [20], -0.053. The z-score was -1.42 in [7]; 1.88 (inactive) in assay [10]; -0.758 (inactive) in assay [12]; -0.606 (inactive) in assay [13]; -0.676 (inactive) in [14]; 0.762 (inactive) in assay [15].

With `COC(=O)[C@@]1(Cc2ccc(OC)cc2)[C@H]2c3cc(C(=O)N(C)C)n(C)c3C[C@H]2CN1C(=O)c1ccccc1`, the composite z-score in assay [1] came to 0.392; in [2], 1.27; in [3], 0.698; in assay [4] it was 0.97; in assay [5], 1.22; in assay [6], 0.0022. Besides, the composite z-score was 0.146 in assay [8]; 1.11 in [9]; 0.485 in assay [11]; 1.77 in assay [16]; 0.706 in assay [17]; -0.0231 in assay [18]. Also, the composite z-score in assay [19] is 0.777; in assay [20], 0.418. Further, the z-score is 1.05 in [7]; 1.82 (inactive) in assay [10]; -3.59 (inactive) in assay [12]; 0.584 (inactive) in assay [13]; 0.0041 (inactive) in assay [14]; 0.0225 (inactive) in [15].

The values are drawn from PubChem BioAssay.
